{"source": "PubChem BioAssay (Tox21)", "note": "“And” between values parts separate entries of the source, which are not always exact repeats. Equal entries are not always repeated. Records with an inconclusive call do not appear. A call without a number means that no potency is given here. The source made the active and inactive calls. Calls follow the shape of the dose curve; as a rule, active = well fitted cell-killing curve with a large enough effect in the repeat runs; inconclusive = weak or mixed curves, or effect the other way; inactive = no such curve, though single readings can be large or run the other way. Potency is read from the fitted curve at half-maximal effect.", "data": [{"experiment": "qHTS assay to identify small molecule antagonists of the glucocorticoid receptor (GR) signaling pathway - cell viability counter screen (AID 720693); also: nearly all actives have a fitted effect of over 55% in size", "details": "GR-bla HeLa viability, CellTiter-Glo luminescence, 18 h, with 5 nM dexamethasone present; series mostly up to 58.5 µM", "from_the_text": "National Center for Advancing Translational Sciences [NCATS]\nNIH Chemical Genomics Center [NCGC]\nU.S. Environmental Protection Agency [EPA]\nNational Institutes of Environmental Health Sciences [NIEHS]\nNational Toxicology Program [NTP]\nU.S. Food and Drug Administration [FDA]\nThe Glucocorticoid receptor (GR) is one of the members of the nuclear receptor family of ligand-dependent transcription factors. GR plays a critical role in carbohydrate, protein and lipid metabolisms and programmed cell death. CellSensor GR-bla HeLa cell line (Invitrogen) contains a beta-lactamase reporter gene under the control of the glucocorticoid response element stably integrated into HeLa cells, a cervical cancer cell line that expresses glucocorticoid receptor. The activation of the reporter gene under culture conditions can be detected by fluorescence intensity. This cell line has been used to screen the Tox21 10K compound library and to identify the compounds that inhibit the GR signaling. The cytotoxicity of the Tox21 compound library against the GR-bla HeLa cell line was tested in parallel by measuring the cell viability using CellTiter-Glo assay in the same wells.\nTox21 Assay Protocol Summary:\nThe GR-bla HeLa cells were dispensed at 1500 cells/5 ul/well in 1536-well black wall/clear bottom plates using a Multidrop Combi (ThermoFisher Scientific, Waltham, MA) dispenser. After the assay plates were incubated at a 37 C/5% CO2 incubator for 4 hours, 23 nL of compounds dissolved in DMSO, positive controls or DMSO only was transferred to the assay plate by a pintool station (Kalypsys, San Diego, CA), followed by addition of 1 uL of dexamethasone (5 nM, final concentration in the well). The plates were incubated at 37 C for 18 hours. After 1 uL of LiveBLAzerTM B/G FRET substrate was added using a Flying Reagent Dispenser (Aurora Discovery, San Diego, CA), the plates were incubated at room temperature (RT) for 2 hours, and fluorescence intensity was measured by an Envision plate reader (PerkinElmer, Shelton, CT). After measurement of bla assay, 3 ul CellTiter-Glo (Promega, Madison, WI) was added to measure the cytotoxicity and the plates were then incubated at RT for 30 min. The luminescence was measured using a ViewLux (Perkin Elmer) plate reader.", "values": [{"smiles": "CCCCCCCCCCCC(=O)NCCCN(C)C", "Potency": "30.9 µM (active)"}, {"smiles": "OC1(c2ccc(Cl)c(C(F)(F)F)c2)CCN(CCCC(c2ccc(F)cc2)c2ccc(F)cc2)CC1", "Potency": "15.1 µM (active)"}, {"smiles": "O=C(O)c1cc(O)c2c(c1)C(=O)c1cccc(O)c1C2=O", "Potency": "inactive"}, {"smiles": "CN(C)c1ccc(SC#N)cc1", "Potency": "inactive"}, {"smiles": "O=C1C=CC(=O)N1", "Potency": "31.7 µM (active)"}, {"smiles": "CN(C)c1ccc(C2(c3ccc(N(C)C)cc3)OC(=O)c3cc(N(C)C)ccc32)cc1", "Potency": "inactive"}, {"smiles": "Clc1ccccc1C(c1ccccc1)(c1ccccc1)n1ccnc1", "Potency": "inactive"}, {"smiles": "CNCc1cc(F)ccc1Oc1ccc(Cl)c(Cl)c1", "Potency": "inactive"}, {"smiles": "Cc1cc(CCN2CCN(c3nsc4ccccc34)CC2)cc2c1NC(=O)CC2(C)C", "Potency": "49 µM (active)"}, {"smiles": "CCCCCCCCCCCCCCCC(=O)OC[C@H](O)[C@H]1OC(=O)C(O)=C1O", "Potency": "inactive"}, {"smiles": "CN(C/C=C/C#CC(C)(C)C)Cc1cccc2ccccc12", "Potency": "inactive"}, {"smiles": "CC[C@H]1O[C@]2(CC[C@@H]1C)C[C@@H]1C[C@@H](C/C=C(\\C)C[C@@H](C)/C=C/C=C3\\CO[C@@H]4[C@H](O)C(C)=C[C@@H](C(=O)O1)[C@]34O)O2", "Potency": "13.7 µM (active)"}, {"smiles": "CCCCCCCC[N+](CCCCCCCC)(CCCCCCCC)CCCCCCCC", "Potency": "7.75 µM (active)"}, {"smiles": "Cc1nc(-c2ccc3c(c2)CCN(CCC2CCC(NC(=O)/C=C/c4ccc(F)cc4)CC2)CC3)no1", "note": "(stereo not given)", "Potency": "inactive"}, {"smiles": "Oc1ccc2cc(SSc3ccc4cc(O)ccc4c3)ccc2c1", "Potency": "inactive"}, {"smiles": "CCCCCOC(=O)CCCC", "Potency": "inactive"}, {"smiles": "Nc1ccccc1O", "Potency": "inactive"}, {"smiles": "COc1cc(-c2ccc(N=C=O)c(OC)c2)ccc1N=C=O", "Potency": "inactive"}, {"smiles": "Clc1ccc2n[nH]nc2c1", "Potency": "inactive"}, {"smiles": "O=C(Oc1cccc2cccnc12)c1ccccc1", "Potency": "inactive"}, {"smiles": "CC(C)=CCOc1ccc(/C=C/C(=O)c2ccc(OCC=C(C)C)cc2OCC(=O)O)cc1", "Potency": "inactive"}, {"smiles": "C1CCCC1", "Potency": "inactive"}, {"smiles": "CCCCCCCCCCCC[N+](C)(C)CCCCCCCCCCCC", "Potency": "24.5 µM (active)"}, {"smiles": "CCCCCCCC/C=C\\CCCCCCCCOCCO", "Potency": "31.9 µM (active)"}, {"smiles": "C=CC(=O)OCC(CO)(COC(=O)C=C)COC(=O)C=C", "Potency": "6.19 µM (active) and 11 µM (active)"}, {"smiles": "CN1CCN(CCC(=O)N2c3ccccc3Sc3ccc(C(F)(F)F)cc32)CC1", "Potency": "inactive"}, {"smiles": "CCOC(=O)O[C@]1(C(=O)OCCl)CC[C@H]2[C@@H]3CCC4=CC(=O)C=C[C@]4(C)[C@H]3[C@@H](O)C[C@@]21C", "Potency": "inactive"}, {"smiles": "CCCCCCCCNC(C)C(O)c1ccc(SC(C)C)cc1", "note": "(stereo not given)", "Potency": "10.7 µM (active)"}, {"smiles": "N/C(=N\\N=C\\c1ccc(Cl)cc1)N/N=C/c1ccc(Cl)cc1", "Potency": "inactive"}, {"smiles": "CCN(CC)CCCC(C)Nc1c2ccc(Cl)cc2nc2ccc(OC)cc12", "note": "(stereo not given)", "Potency": "inactive"}, {"smiles": "O=C(Nc1ccc(Oc2ccc(Cl)cc2)c(Cl)c1)c1cc(I)cc(I)c1O", "Potency": "6.01 µM (active)"}, {"smiles": "N=C1N=C(N)c2ccccc21", "Potency": "inactive"}, {"smiles": "OCCN1CCN(CC/C=C2/c3ccccc3Sc3ccc(C(F)(F)F)cc32)CC1", "Potency": "inactive"}, {"smiles": "Cc1cc(O)c(C(C)(C)C)cc1Sc1cc(C(C)(C)C)c(O)cc1C", "Potency": "10.9 µM (active)"}, {"smiles": "C[C@H]1[C@H]2CC[C@H]3[C@@H]4CC=C5C[C@@H](N(C)C)CC[C@]5(C)[C@H]4CC[C@]23CN1C", "Potency": "inactive"}, {"smiles": "NNc1nc(-c2ccc([N+](=O)[O-])cc2)cs1", "Potency": "43.6 µM (active)"}, {"smiles": "Cc1cccc(S(=O)(=O)O)c1C", "Potency": "inactive"}, {"smiles": "CCCC(c1cc(C(C)(C)C)c(O)cc1C)c1cc(C(C)(C)C)c(O)cc1C", "Potency": "11.1 µM (active)"}, {"smiles": "CC(NN)c1ccccc1", "note": "(stereo not given)", "Potency": "inactive"}, {"smiles": "CCCN(CCC)C(=O)C(CCC(=O)OCCCN1CCN(CCOC(=O)Cc2c(C)n(C(=O)c3ccc(Cl)cc3)c3ccc(OC)cc23)CC1)NC(=O)c1ccccc1", "note": "(stereo not given)", "Potency": "inactive"}]}]}
